VDR inhibitor – vitamin D3 receptor (human) inhibition | P11473 | VDR-SRC2-3 peptide fluorescence polarization, 2 h | Potency, µM, without a hit: max response, negative = inhibition, usual class: inhibitors | 400,000 compounds, 0.93% hits | AID 504847
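FP read-out; VDR + SRC2-3 coactivator peptide; 23 nl compound by pintool; 2 h RT incubation; reagents held at 4 deg C, protected from light.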
PLK1 PBD inh – blocks phosphopeptide binding to human PLK1 polo-box domain | P53350 | Plk1 PBD binding of FITC phosphopeptide, fluorescence polarization | Potency, µM, inactives show max response, negative = inhibition, hits mostly inhibitors | 360,000 compounds, 2.8% hits | AID 720504; further: series mostly up to about 57 µM; nearly all actives have a fitted effect of over 65% in size
KAT2A inh – inhibitors of human GCN5L2 histone acetyltransferase; 390,000 compounds, 0.21% hits; Potency, µM (series often up to 58.9 µM), without a hit: at the highest dose activity change, negative = inhibition, usual class: inhibitors; GCN5L2 HAT assay, ThioGlo1 CoA-SH fluorescence; AID 504327; Q92830
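Fluorescence readout, Ex340nm/Em540nm: ThioGlo1 (50uM final) reacts with free CoA thiol released as 20nM GCN5L2 acetylates H3(1-25) peptide (75uM) using acetyl-CoA (70uM). Compound and enzyme sat 15 min beforehand; 20 min room-temperature reaction.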
DT40 TDP1 CPT – DT40-hTDP1 cell growth loss with CPT | chicken DT40 Tdp1-/-;hTDP1 cells + 20 nM CPT, ATP luminescence, 48 h | Potency, µM (series often up to 46.2 µM), for inactives: at the highest dose activity change, negative = growth inhibition, actives largely listed as inhibitors | 420,000 compounds, 12% hits | AID 686979; further: nearly all actives have a fitted effect of over 55% in size
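Chicken DT40 Tdp1-/- cells stably complemented with human TDP1 were seeded at 400 cells/well in medium containing 20 nM camptothecin, exposed to pin-transferred compounds, and grown at 37 °C for at least 48 hr. Viability was read as ATP luminescence.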
TDP1 block – TDP1 (human) enzyme inhibition; Q9NUW8; recombinant TDP1, AlphaScreen DNA substrate cleavage; Potency, µM (top dose mostly 130 µM), inactives show top-dose activity change, negative = inhibition, most hits filed as inhibitors; 350,000 compounds, 0.28% hits; further: nearly all actives have a fitted effect of over 40% in size
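Compounds were preincubated with Tdp1 (1 nM final) for 15 min at room temperature before substrate (15 nM final) started a 5 min reaction; beads (10 ug/ml final) were then added for 10 min before AlphaScreen detection.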
DT40 TDP1 no CPT – qHTS for Inhibitors of human tyrosyl-DNA phosphodiesterase 1 (TDP1): qHTS in cells in absence of CPT; AID 686978, 2013; Potency, µM (highest dose often 46.2 µM), for the others: at the highest dose activity change, negative = growth inhibition, actives largely listed as inhibitors; DT40 Tdp1-/- hTDP1 cells, no CPT, ATP luminescence, 48 h; 420,000 compounds, 15% hits; further: nearly all actives have a fitted effect of over 55% in size
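Chicken DT40 Tdp1-/- cells stably complemented with human TDP1 were seeded at 400 cells/well with DMSO in place of 20 nM camptothecin. After compound pinning, cells grew at least 48 hr at 37 °C; viability read by CellTiter-Glo luminescence.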
Starred values were filed as active, the others as inactive; ? = inconclusive; · = no result given; [ ] = another dose, or the depositor's remark. A selection: hits, their analogues and other compounds. The true share with any hit is near 18%. The call rests on the fitted dose curve; in most records, active means well fitted curve in the direction sought with a large enough effect; inconclusive means small, poorly fitted or top-dose-only effect, or another doubt; inactive means no such curve, though single readings can be large; an effect the other way counts as inactive or inconclusive. On the % scale 0 is the no-effect control and ±100 the full control effect; potency means the concentration at half of the fitted maximal effect.

SMILES | VDR inhibitor | PLK1 PBD inh | KAT2A inh | DT40 TDP1 CPT | TDP1 block | DT40 TDP1 no CPT
CCOc1ccc(C(=O)OC(C)CN2CCN(C)CC2)cc1 (configuration not stated) | -15% | -4% | -3% | 2% | · | -8%
N#Cc1nc(Nc2cc(Cl)cc(Cl)c2)nc(NC2CCCC2)n1 | · | · | · | · | -4% | ·
O=C(O)CSc1c(-c2ccccc2)[nH]c2ccccc12 | 8% | -8% | 0% | -5% | 0% | 2%
C=CCOc1c(CNc2ccc(S(N)(=O)=O)cc2)cccc1OC | -12% | -22% | -4% | ? | 5% | 18µM*
CCc1nnc(SCC(=O)N2CCCc3ccccc32)nc1CC | 9% | -15% | 2% | -16% | 6% | -29%
Cn1nc(C(=O)OCC(=O)NCc2ccc(Cl)cc2Cl)c2ccccc2c1=O | · | -11% | · | -9% | · | -18%
Cc1cccc(C(=O)NNc2ncnc3c2cnn3-c2ccc(C)c(Cl)c2)c1 | 4% | · | -7% | -21% | 10% | 0%
Cc1cccc(/C=N/NC(=O)c2ccncc2)n1 | 4% | -1% | 11% | 9% | · | -18%
CCC(c1nnnn1-c1ccc2c(c1)OCCO2)N1CCN(C)CC1 (configuration not stated) | · | 3% | · | 7% | · | -23%
O=Cc1ccnc2ccccc12 | · | · | · | 2.8µM* | · | -92%
CCOC(=O)N1CCC(NC(=O)c2ccc3c(c2)N=C(C)c2c(C)ccc(C)c2S3)CC1 | 17% | -2% | -12% | 2.1µM* | 4% | 1.2µM*
CC(C)C(=O)N1CCN(c2ccc(NC(=O)c3cccs3)cc2Cl)CC1 | -8% | 6% | -13% | 23µM* | 5% | 13µM*
COc1ccc(-n2nnnc2S(=O)(=O)CC(=O)N2CCCCC2)cc1 | ? | 12µM* | -5% | 2.6µM* | 0% | 1.5µM*
COc1cccc(CC2(CO)CCCN(Cc3ccc(CN4CCCCC4)s3)C2)c1 (configuration not stated) | 5% | -12% | 5% | 21µM* | -4% | ?
CN(C(=O)CSc1nc2ccc(NC(=O)c3ccc(F)cc3)cc2s1)c1ccccc1 | 3% | · | -5% | 16µM* | 4% | 15µM*
CC(=O)N1CCc2cc(C(=O)CN3CCC(C)CC3)ccc21 | -9% | -9% | -6% | ? | 2% | -2%
CCN1C(=O)[C@H]2[C@@H](c3ccc(-c4cccc(Cl)c4)cc3)N[C@@](CC(C)C)(C(=O)OC)[C@H]2C1=O | -8% | -3% | -8% | 18µM* | 0% | 12µM*
COC(=O)[C@@H]1CCCN1Cc1ccc2c(c1)CN(Cc1cccn1-c1ncccn1)CCO2 | · | · | · | ? | · | -26%
CC(=O)Oc1ccc(CC(C(=O)O)N2C(=O)c3ccccc3C2=O)cc1 (configuration not stated) | 19% | -17% | 7% | 5% | · | -2%
CCCc1nc2ccccc2c(=O)n1NC(=O)c1c(O)c2cccc3c2n(c1=O)CCC3 | 20% | -7% | -3% | ? | 9% | 16µM*
O=C(CCNS(=O)(=O)c1ccccc1)NCC1CCCCC1 | 20% | -24% | -8% | -8% | -4% | -27%
CCOC(=O)C[n+]1cccc(Br)c1 | · | · | · | -7% | · | -3%
CCOc1cc(/C=C2\N=C(SCC)SC2=O)cc([N+](=O)[O-])c1OC(C)=O | -1% | 27µM* | -6% | ? | 1% | ?
CNC(=O)/C(C#N)=C/c1c(N(Cc2ccccc2)Cc2ccccc2)nc2ccccn2c1=O | -19% | -25% | -2% | 16µM* | 3% | 16µM*
COc1ccccc1NC1=C(Cl)C(=O)OC1OC(=O)c1ccco1 (configuration not stated) | 5% | -3% | -27% | 23µM* | 3% | 21µM*
SMILES | VDR inhibitor | PLK1 PBD inh | KAT2A inh | DT40 TDP1 CPT | TDP1 block | DT40 TDP1 no CPT
N=c1c(C(=O)NCC2CCCO2)cc2c(=O)n3ccccc3nc2n1Cc1ccccc1 (configuration not stated) | -6% | 1% | -11% | -12% | 0% | 1%
CCC(C)(C)NC(=O)/C=C/c1cnc2ccccc2n1 | 11% | -13% | -6% | -2% | 2% | ?
Cc1cc(C)c2sc(N(CCN(C)C)C(=O)CCS(=O)(=O)c3ccccc3)nc2c1 | -18% | -2% | -2% | 23µM* | 7% | 18µM*
COc1ccc(-n2cc(-c3ccccc3)c3c(NCCc4ccc(OC)c(OC)c4)ncnc32)cc1 | 4% | · | 0% | 23µM* | 10% | 21µM*
CC1(C(=O)O)CCCN1C(=O)c1cccc(OC(F)(F)F)c1 (configuration not stated) | · | -11% | · | -15% | · | -1%
COc1ccc(-n2c(-c3ccc(Cl)cc3Cl)n[nH]c2=S)c(OC)c1 | ? | 24µM* | 1% | ? | · | ?
CNC(=S)N1CCc2cc(OC)c(OC)cc2C1COc1ccc(F)cc1 (configuration not stated) | 4% | -11% | -6% | 1% | 0% | 0%
CCCCCn1ncc2c3sc(C)cc3n(C)c2c1=O | · | · | · | · | -8% | ·
CC(C)(C)OC(=O)N/N=C/c1cccn1-c1ccc([N+](=O)[O-])cc1 | -4% | -4% | -1% | 10% | 4% | -11%
Cc1cccc(C)c1NC(=O)CCS(=O)(=O)c1ccc2c(c1)CC(C)N2C(=O)C1CC1 (configuration not stated) | 11% | · | -4% | ? | 3% | ?
Cc1cccc(CN(C)C[C@H]2OCc3cnnn3CCCC(=O)N([C@@H](C)CO)C[C@@H]2C)c1 | · | -9% | · | 2% | · | -21%
O=C(O)c1ccc(-c2sc(Nc3ccccc3)n[n+]2-c2ccc(F)cc2)cc1 | -6% | -30% | -3% | -1% | · | -8%
O=C(CN1CCc2ccccc2C1)Nc1cc(S(=O)(=O)N2CCOCC2)ccc1N1CCCC1 | -18% | -17% | -7% | 15µM* | 11% | ?
COc1ccc(N2CCc3c(C)nc4c(OC)cc(OC)cc4c32)c(OC)c1 | -2% | -2% | 1% | 6.5µM* | 5% | 5.2µM*
CCN=C1S/C(=C/c2ccc(-c3ccc(F)cc3)o2)C(=O)N1CC | -19% | -4% | -12% | -28% | · | ?
COc1ccc(-c2nnn(CC(=O)N(Cc3cccs3)C(C)C(=O)NC3CCCC3)n2)cc1OC (configuration not stated) | -7% | 0% | -8% | 29µM* | 6% | ?
COc1ccc(NC(=O)c2cc(-c3ccco3)nc3ccccc23)cn1 | ? | ? | -9% | ? | 14µM* | 21µM*
